Source: PubChem BioAssay AID618 (Sanford-Burnham Center for Chemical Genomics, 2007)
The whole screen tested about 87,000 compounds, of which about 540 (0.62%) were called active. No rule for the calls is given here. The sample as a whole holds a higher share of actives than the screen did. Measured potencies and affinities stand elsewhere.

Assay: inhibitors of MT1-MMP promoter transcription, cell-based, luciferase reporter, luminescence (AID 618);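 also: actives suppress MT1-MMP promoter-driven transcription so potencies describe inhibitors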
Settings: MT1-MMP promoter luciferase reporter cells

SMILES | outcome
COC(=O)CCS(=O)(=O)c1nc(-c2ccccc2)cc(C(F)(F)F)n1 | inactive
Cc1nc(SCC(N)=O)[nH]c(=O)c1Cc1ccc(OC(C)C)cc1 | inactive
O=C(c1nc2nc(-c3ccccc3)cc(C(F)(F)F)n2n1)N1CCOCC1 | inactive
C=CCn1c(SCc2c(C)noc2C)nc2cc(C(=O)O)ccc2c1=O | inactive
COc1ccc(-c2noc(-c3cccc(Cl)c3)n2)cc1OC | inactive
COc1ccc(-n2nnnc2SCC(=O)NCCc2ccc(OC)c(OC)c2)cc1 | inactive
CCc1ccc(-c2cn3nc(C)c(C)nc3n2)cc1 | active
COc1cc(-c2nc(S(=O)(=O)c3ccc(C)cc3)c(N(C)C)o2)cc(OC)c1OC | inactive
O=c1c2ccccc2cnn1-c1ccc(Br)cc1 | inactive
COc1ccc(S(=O)(=O)Cc2ccc(C(=O)N3CCN(c4ncccn4)CC3)o2)cc1 | inactive
Oc1c(C(Nc2nc3ccccc3s2)c2ccco2)ccc2cccnc12 (configuration not stated) | inactive
CC1=CC(C)(C)N(C(=O)CN2C(=O)c3ccccc3C2=O)c2ccccc21 | inactive
COc1ccc(C(=O)NC(=O)Nc2cc(C)ccn2)cc1 | active
COc1ccc(-c2cc3nc(C)cc(NCCO)n3n2)cc1 | inactive
Cc1ccc(Cn2c(-n3nc(C)cc3C)nc3c2c(=O)[nH]c(=O)n3C)cc1 | inactive
COc1cccc2cc(-c3cn4ccc(C)cc4n3)c(=O)oc12 | inactive
Cc1cc(OCCCCCNCCO)cc(C)c1Cl | inactive
Nc1ccnc(C(F)(F)F)c1C(=O)c1ccccc1 | inactive
CC1CN/C(=C\C(=O)c2ccccc2)C(=O)N1 (configuration not stated) | inactive

SMILES | outcome
Cc1c(C(=O)OC2CCCC2)[nH]c2c1C(=O)CC(c1ccco1)C2 (configuration not stated) | active
CN(C)CCCN1c2ccccc2Sc2ccccc21 | inactive
CCC(=O)Nc1ccc(NC(=O)c2cccc(OC)c2)nc1 | inactive
CCC(=O)Nc1ccc(NC(=O)c2ccccn2)cn1 | inactive
O=C(C1CCCN(Cc2ccccc2Br)C1)N1CCCCC1 (configuration not stated) | inactive
COc1ccccc1NC(=O)N1CCN(c2ccc3nncn3n2)CC1 | inactive
Cc1cc(NC(=O)CCCC(=O)Nc2ccc(F)cc2)no1 | inactive
C[C@@H](NC(=O)c1coc(=O)c(Br)c1)c1ccccc1 | inactive
COCCn1nnnc1C(c1ccc(OC)cc1OC)N1CCN(c2ccccc2F)CC1 (configuration not stated) | inactive
CC(=O)Nc1c2c(nn1-c1ccc(C)cc1C)CSC2 | inactive
C=CCn1c(SCC(=O)c2ccccc2)nnc1-c1cc2ccccc2o1 | inactive
COc1ccc(CCn2c(C)cc3c(c2=O)C(c2ccc4c(c2)OCO4)C(C#N)=C(N)O3)cc1OC (configuration not stated) | inactive
O=C(C1CCCN(S(=O)(=O)c2cnc[nH]2)C1)N1CC(=O)N(CCc2ccccc2)C(=O)C1 (configuration not stated) | inactive
CC1=CC(=O)C=C(C)C1=NOS(=O)(=O)c1ccccc1 | active
COc1ccc(-c2cn3c(n2)CCC3)cc1 | inactive
CCn1c(=O)c2c3c(sc2n(C)c1=O)CCC3 | inactive
CN(C1=NC(=O)C(CC(=O)Nc2ccc(Br)cc2)S1)c1ccc(O)cc1 (configuration not stated) | inactive
CCN(CC)c1ccc2cc(C(C)=O)c(=O)oc2c1 | inactive
Cc1nnc(C)n1/N=C/c1ccc2c(c1)OCCO2 | inactive

SMILES | outcome
CNS(=O)(=O)c1ccc(Oc2ccc(S(=O)(=O)NC)cc2)cc1 | inactive
O=c1c2c(nc3cc(-c4ccccc4)[nH]n13)CCC2 | inactive
O=C(Nc1ccc2c(c1)OCO2)N1CCN(S(=O)(=O)c2ccc(Cl)cc2)CC1 | inactive
Cc1c(C(=O)c2ccc(Cl)cc2Cl)cnc2cc3c(cc12)OCO3 | inactive
CN=c1scc(C)n1/N=C/c1ccc(O)cc1O | active
O=C(Nc1ccccc1C(=O)NCCCn1ccnc1)c1ccccc1 | inactive
O=C(c1cccs1)c1no[n+]([O-])c1C(=O)c1cccs1 | active
CCCCCOc1ccc(C(=O)C(c2ccccc2)N2CCOCC2)cc1 (configuration not stated) | inactive
O=C(CCCO)c1ccc2c(c1)OCCO2 | inactive
Cc1cc2nc(-c3cccc(NC(=O)c4ccc(Br)o4)c3C)oc2cc1C | inactive
COC(=O)c1ccccc1S(=O)(=O)Nc1ccc(OC)nc1 | inactive
Cc1ccc(-c2nc3cc(NS(=O)(=O)c4ccc(C)cc4)ccc3o2)cc1 | inactive
CCCCCn1c(N)c(-c2nc3ccccc3s2)c2c([N+](=O)[O-])nn(C)c(=O)c21 | inactive
O=C(c1cccs1)N1CCN(S(=O)(=O)N2CCCCC2)CC1 | inactive
COc1ccccc1N1CCN(C(=O)CSc2nnc(NC(=O)c3ccco3)s2)CC1 | inactive
O=S(=O)(/N=C(\c1ccccc1)N1CCOCC1)c1cccs1 | inactive
N#CC1=C(N)SC(N)=C(C#N)C1C1CC=CCC1 (configuration not stated) | inactive
CC(C)COC(=O)CNc1n[nH]c(=S)[nH]c1=O | inactive
Cc1cc(C)n(C(=O)c2nn(C)c(C)c2[N+](=O)[O-])n1 | inactive
